Compound activity (PubChem)
GPT2 inhibitor: inhibitors of human GPT2 alanine aminotransferase; 100,000 tested, 0.25% active; Q8TD30; Potency, µM (doses to about 57.7 µM), inactives show top-dose activity change, negative = inhibition, usual class: inhibitors; Recombinant GPT2, coupled pyruvate oxidase/HRP Amplex Red fluorescence; also: nearly all actives have a fitted effect of over 60% in size
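Fluorescence read-out: pyruvate from GPT2 turnover coupled to pyruvate oxidase, HRP and Amplex Red (0.2mM ThPP, 0.2U/mL PO and HRP, 50uM Amplex final). Substrates 250uM a-KG, 2mM L-alanine; enzyme 10ng/uL; 30 min RT.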
Luciferase inh: Photinus pyralis luciferase inhibition; P08659; purified P. pyralis luciferase, luminescence, biochemical; Potency, µM (highest dose often 115 µM), most hits filed as inhibitors; 76,000 tested, 2.5% active; also: nearly all actives have a fitted effect of over 65% in size
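Inhibitors were tested against purified firefly luciferase in a biochemical, low-substrate format (both substrates at 10uM) and luminescence measured with a CCD imager.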
HEK293 tox: kills HEK 293 cells | HEK 293 viability, ATP luminescence (CellTiter-Glo), 48-72 h | AID 1345083 | Potency, µM (titrated, usually from 115 µM), for inactives: top-dose activity change, negative = cytotoxicity, most hits filed as inhibitors | 94,000 tested, 6.6% active; also: nearly all actives have a fitted effect of over 60% in size
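HEK 293 seeded at 250 cells/well receive compound via pintool. After 48 or 72 hr at 37 degree Celsius, 5% CO2 and 95% humidity, CellTiter-Glo is dispensed and luminescence read following 10 min at room temperature.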
hNpr1 antagonist: blocks ANP-stimulated signaling of human Npr1 receptor; P16066; HEK293 hNpr1 GloSensor cGMP, ANP-stimulated luminescence; Potency, µM (doses to about 46.3 µM), for the others: at the highest dose activity change, negative = inhibition, actives largely listed as inhibitors; 76,000 tested, 1.6% active; AID 1347048; calls by dose curve; also: nearly all actives have a fitted effect of over 60% in size
Target sequence (P16066 whole entry, looked up): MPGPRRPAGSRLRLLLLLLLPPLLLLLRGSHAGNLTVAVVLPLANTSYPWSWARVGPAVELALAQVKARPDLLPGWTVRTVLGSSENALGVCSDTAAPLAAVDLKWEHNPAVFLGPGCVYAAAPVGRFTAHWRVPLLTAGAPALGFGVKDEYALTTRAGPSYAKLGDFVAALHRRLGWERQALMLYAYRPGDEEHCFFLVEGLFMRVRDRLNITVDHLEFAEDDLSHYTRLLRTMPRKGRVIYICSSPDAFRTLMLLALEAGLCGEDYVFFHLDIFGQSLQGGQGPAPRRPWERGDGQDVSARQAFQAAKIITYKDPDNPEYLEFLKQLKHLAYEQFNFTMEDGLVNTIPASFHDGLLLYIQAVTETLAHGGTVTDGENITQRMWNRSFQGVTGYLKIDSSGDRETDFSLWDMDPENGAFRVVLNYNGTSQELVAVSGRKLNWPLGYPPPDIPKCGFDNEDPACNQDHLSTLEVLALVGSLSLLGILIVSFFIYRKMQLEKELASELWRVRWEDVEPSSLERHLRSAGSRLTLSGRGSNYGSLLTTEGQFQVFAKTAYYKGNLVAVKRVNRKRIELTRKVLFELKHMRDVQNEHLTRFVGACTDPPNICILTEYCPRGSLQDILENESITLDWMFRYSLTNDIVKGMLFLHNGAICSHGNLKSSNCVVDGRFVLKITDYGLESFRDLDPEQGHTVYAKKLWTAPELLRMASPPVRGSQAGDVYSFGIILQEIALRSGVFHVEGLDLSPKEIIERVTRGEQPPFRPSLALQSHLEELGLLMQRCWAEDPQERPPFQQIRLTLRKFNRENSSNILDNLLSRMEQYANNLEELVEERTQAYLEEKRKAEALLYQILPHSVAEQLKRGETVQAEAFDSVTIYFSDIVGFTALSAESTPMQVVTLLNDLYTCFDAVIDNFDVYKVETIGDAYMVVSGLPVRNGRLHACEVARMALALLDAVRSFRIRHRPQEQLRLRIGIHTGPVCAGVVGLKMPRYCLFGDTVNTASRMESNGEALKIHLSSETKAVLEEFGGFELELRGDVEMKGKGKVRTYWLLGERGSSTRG
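HEK293 cells stably expressing human Npr1 and cGMP GloSensor pGS-40F, loaded 2 h with 2% GloSensor reagent, given compound 30 min at room temperature. Luminescence read before and 20 min after 0.1 nM hNppA.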
3T3 cytotox: kills NIH 3T3 cells; AID 1345082; 94,000 tested, 4.3% active; NIH 3T3 viability, CellTiter-Glo ATP luminescence, 48-72 h; Potency, µM (series often up to 96.7 µM), inactives show top-dose activity change, negative = cytotoxicity, usual class: inhibitors; also: nearly all actives have a fitted effect of over 55% in size
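Mouse fibroblast NIH 3T3 cells, 400 per well, received compound via pintool and were incubated for 48 or 72 hr prior to CellTiter-Glo ATP luminescence measurement.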
* = called active by the depositor; [ ] = another dose, or the depositor's remark. Only some compounds are listed: those with a hit (about 10% of all), similar ones and a draw of the others. Unless noted, calls follow the shape of the dose curve; as a rule, active = well fitted curve in the direction sought with a large enough effect; inconclusive = small, poorly fitted or top-dose-only effect, or another doubt; inactive = no such curve, though single readings can be large; an effect the other way counts as inactive or inconclusive. % is scaled to controls: 0 for no effect and ±100 for the full control effect; potency is read from the fitted curve at half-maximal effect.

`COc1cccc(Nc2ncc3c(n2)C(C)(C(=O)Nc2ccc(OC)nc2)CC3)c1` (configuration not stated) gave GPT2 inhibitor -6.8%[88.5 µM], Luciferase inh inactive, HEK293 tox 89.1µM*, hNpr1 antagonist 3.8%[70.6 µM] and 3T3 cytotox inconclusive.
CC(=O)NC1(C)CCN(Cc2cccc(-c3ccc4c(c3)OCCN4C)c2)C1 (configuration not stated) was read as GPT2 inhibitor -19.2%[88.5 µM], Luciferase inh 22.4µM*, HEK293 tox inconclusive, hNpr1 antagonist inconclusive and 3T3 cytotox 89.1µM*.
For CN(Cc1cn(C)c2ccccc12)C1CCc2nn(CC3CC3)c(=O)n2CC1 (configuration not stated) the results were GPT2 inhibitor 2.8%, Luciferase inh inactive, HEK293 tox 31.6µM*, hNpr1 antagonist -2.7% and 3T3 cytotox 35.5µM*.
For COC(=O)CNC(=O)N1CCC2(CC1)N(Cc1ccccc1)C(=O)CS2(=O)=O the results were GPT2 inhibitor 0.7%, HEK293 tox -7.8% and 3T3 cytotox -25.2%.
Screening N#Cc1cccc(C(=O)N2CC(c3nc(CCOCC4CCCC4)no3)C2)c1 returned GPT2 inhibitor inconclusive, HEK293 tox inconclusive and 3T3 cytotox -23.9%.
COc1ccccc1-c1cccc(CN2CCCC(C(=O)NCc3cccc(F)c3)C2)c1 (configuration not stated) was read as GPT2 inhibitor inactive, HEK293 tox 12.6µM* and 3T3 cytotox inconclusive.
`Cc1ccsc1C(=O)NC1CCN(c2cc(-c3ccc(Cl)cc3)[nH]n2)C1` (configuration not stated) gave GPT2 inhibitor -25.1%, Luciferase inh inactive, HEK293 tox 50.1µM*, hNpr1 antagonist -22.8% and 3T3 cytotox inconclusive.
`Cc1cc(=O)n(CC(=O)Nc2ccc(C)c(Cl)c2)c(N2CCc3ccccc3C2)n1` gave GPT2 inhibitor 0.6%, Luciferase inh inactive, HEK293 tox inconclusive, hNpr1 antagonist -7.4% and 3T3 cytotox inconclusive.
Screening CN1CCN(C(=O)c2cc(-c3cccc(C(F)(F)F)c3)nc3c2cnn3C)CC1 returned GPT2 inhibitor inactive, HEK293 tox inconclusive and 3T3 cytotox 31.6µM*.
Screening COc1ccc(OC)c(S(=O)(=O)N2CCCCCCN(C)C(=O)[C@@H]3CCC[C@@H]32)c1 returned GPT2 inhibitor inactive, Luciferase inh inactive, HEK293 tox -23.1%, hNpr1 antagonist -16.4% and 3T3 cytotox -18.0%.
For CN1c2cc(C(=O)Nc3ccc(F)c(F)c3)ccc2C(=O)N2CCCCC21 (configuration not stated) the results were GPT2 inhibitor inactive, Luciferase inh inconclusive, HEK293 tox -15.9%, hNpr1 antagonist 2.9% and 3T3 cytotox -28.7%.
Fc1cccc(-n2cc(CN3CCCC4(CCOC4)C3)cn2)c1 (configuration not stated) was read as GPT2 inhibitor -1.3%, Luciferase inh inactive, HEK293 tox -11.6%, hNpr1 antagonist 2.0% and 3T3 cytotox -28.0%.
`O=C(Nc1cccc(-c2nnc3n2CCCC3)c1)c1ccc(F)c(F)c1` gave GPT2 inhibitor inactive, Luciferase inh inactive, HEK293 tox inconclusive, hNpr1 antagonist -1.7% and 3T3 cytotox -28.6%.
Cc1ccc(C(=O)NC2CCN(c3ccnc4ccnn34)C2)cc1 (configuration not stated) was read as GPT2 inhibitor 0.7%[88.5 µM], HEK293 tox 63.1µM* and 3T3 cytotox inconclusive.
Screening Cc1ccccc1NC(=O)c1cnc2c(c1)N(C(=O)CCc1ccccc1)CCC2 returned GPT2 inhibitor -11.5%[88.5 µM], Luciferase inh inactive, HEK293 tox 100µM*, hNpr1 antagonist inconclusive and 3T3 cytotox -21.4%[138 µM].
COCCN1C(=O)c2cccn2CC1CNC(=O)c1n[nH]c(=O)c2ccccc12 (configuration not stated) was read as GPT2 inhibitor inactive, Luciferase inh inactive, HEK293 tox -7.6%, hNpr1 antagonist 5.1% and 3T3 cytotox inactive.
CCOC(=O)[C@@H]1CN(C(=O)NC2CCCC2)[C@H]2c3ccc(OC)cc3O[C@@H]12 was read as HEK293 tox 50.1µM* and 3T3 cytotox inconclusive.
Cc1cccc(-c2cccc(CN3CCC(NC(=O)c4cccc(Cl)c4)CC3)c2)c1 was read as GPT2 inhibitor inactive, HEK293 tox 28.2µM* and 3T3 cytotox 20µM*.
CC(=O)Nc1cccc(-c2cc3c(ccn3C)c(C(=O)NCc3c(C)cc(C)[nH]c3=O)n2)c1 was read as GPT2 inhibitor 2.1%, Luciferase inh inactive, HEK293 tox inconclusive, hNpr1 antagonist 3.6% and 3T3 cytotox -24.8%.
Screening Cc1cc(C)n(Cc2ccc(C(=O)N3CC[C@@H](n4c(=O)n(C)c5cccnc54)C3)o2)n1 returned GPT2 inhibitor inactive, HEK293 tox -15.5% and 3T3 cytotox inconclusive.
Screening CCc1nn(-c2ccc(F)cc2)c(Oc2ccccc2)c1CCC(=O)NCC1CCCO1 (configuration not stated) returned GPT2 inhibitor inactive, Luciferase inh inactive, HEK293 tox 39.8µM*, hNpr1 antagonist inconclusive and 3T3 cytotox 31.6µM*.
For O=C(NCC(F)(F)F)C1CCCCN1Cc1ccc(-c2ccsc2)cc1 (configuration not stated) the results were GPT2 inhibitor -34.1%, HEK293 tox inconclusive and 3T3 cytotox -29.7%.
O=C(NCCc1ccccc1)C1CCN(C(=O)c2ccc(-c3cccs3)cc2)CC1 was read as HEK293 tox -22.5% and 3T3 cytotox -23.8%.
Screening O=C(c1ccoc1)N1CCCC(n2cc(-c3nc(-c4ccccc4)no3)nn2)C1 (configuration not stated) returned GPT2 inhibitor inactive, Luciferase inh inconclusive, HEK293 tox 50.1µM*, hNpr1 antagonist inconclusive and 3T3 cytotox inconclusive.
`CCCC1CCCN1C(=O)c1coc(COc2ccc3ccc(OC)cc3c2)n1` (configuration not stated) gave GPT2 inhibitor inactive, Luciferase inh inactive, HEK293 tox inconclusive, hNpr1 antagonist inconclusive and 3T3 cytotox inconclusive.
COc1cccc(CCC(=O)N2CCCC(c3nnnn3-c3ccccc3)C2)c1 (configuration not stated) was read as GPT2 inhibitor inactive, HEK293 tox -22.4% and 3T3 cytotox inconclusive.
For O=c1[nH]c(C2CCN(Cc3ccc(Cl)cc3)CC2)nc2ccc(F)cc12 the results were GPT2 inhibitor 4.1%, Luciferase inh inactive, HEK293 tox -2.8%, hNpr1 antagonist -19.3% and 3T3 cytotox -12.6%.
C=CCNC(=O)[C@@H]1Cc2cn(CC#CC)c3cccc(c23)[C@H](CC(C)C)N1 was read as GPT2 inhibitor -9.5%[88.5 µM], Luciferase inh inactive, HEK293 tox inconclusive, hNpr1 antagonist -0.4%[70.6 µM] and 3T3 cytotox inconclusive.
